# Screens deposited in PubChem by National Center for Advancing Translational Sciences (NCATS).
# Hits are enriched below; roughly 0.51% of the tested compounds scored in any of these assays.
# FMDV RLuc – Primary qHTS Assay for Foot and Mouth Disease Virus Antivirals against NCGC Sytravon and CBC Compound Libraries: Renilla Luciferase Signal. FMDV replicon cells, Renilla luciferase signal. Potency, µM (top dose mostly 57.5 µM), most hits filed as inhibitors. 120,000 tested, 0.32% active. AID 1745857, 2022; further: nearly all actives have a fitted effect of over 55% in size
# FMDV FLuc – Primary qHTS Assay for Foot and Mouth Disease Virus Antivirals against NCGC Sytravon and CBC Compound Libraries: Firefly Luciferase Signal. Potency, µM (doses to about 57.5 µM), actives largely listed as inhibitors. FMDV antiviral cell assay, firefly luciferase signal. 120,000 tested, 0.23% active. AID 1745856, 2022; further: nearly all actives have a fitted effect of over 60% in size
# Hits are given with their value; – = inactive; ? = inconclusive; [ ] = another dose, or the depositor's remark. The call rests on the fitted dose curve.
SMILES,FMDV RLuc,FMDV FLuc
Cc1cc2ccccc2n1-c1ccc(C(=O)N2CCC(C(=O)NCc3ccccc3Cl)CC2)s1,–,–
Cc1cc(C(=O)Cn2c(Cl)nc3c2c(=O)n(C)c(=O)n3C)c(C)n1CCc1ccccc1,7.9µM,28µM
COc1ccc(C)cc1NS(=O)(=O)c1ccc(-c2cnc(C3CC3)o2)cc1,15.8µM,14.1µM
CN(CC(=O)Nc1ccc(OC(F)(F)F)cc1)S(=O)(=O)c1ccc2c(c1)CCC(=O)N2,?,22µM
COc1ccc(C(=O)Nc2ccc3oc(-c4ccncc4)nc3c2)cc1OC,–,–
Cc1nc(-c2ccc(CNC(=O)c3nccnc3N)s2)cs1,8.91µM,?
Cc1ccc(F)cc1NC(=O)c1cnc2ccccc2n1,–,–
CC(=O)c1[nH]c(C)c(C(=O)NCc2ccc(Cl)cc2)c1C,?,11µM
COc1nc(C(=O)NCC(C)N(C)C)cc2ccccc12 (configuration not stated),–,–
CC(=O)C1=C(c2ccc(OC(F)F)cc2)N(C(C)=O)n2c(nnc2-c2ccccc2)S1,–,–
COc1ccccc1NC(=O)c1ccc(N2CCCN(Cc3ccccc3C)C2=O)cc1,–,–
Cc1ccc(NS(=O)(=O)c2c(C)nc3sc(C)cn3c2=O)c(Cl)c1,–,–
Cc1ccccc1C(=O)Nc1ccc2nc(SCC(=O)N(C)c3ccccc3)sc2c1,–,–
CCc1ccc(NC(=O)N2CCC3(CC2)OCCO3)cc1,–,–
CCN1CCN(CCOc2ccc3c(=O)c(-c4ccc(Cl)cc4)coc3c2)CC1,18µM,–
CCN(CC)CCCOC(=O)c1ccc(O)cc1O,–,–
COc1cc(CNC(=O)c2ccc3nc(CCc4ccccc4)oc3c2)cc(OC)c1OC,–,–
O=C(Nc1ccc(C(F)(F)F)cc1)C1CCN(c2nc3ccccc3o2)CC1,?,–
COC(=O)c1ccc(NC(=O)CN(C)S(=O)(=O)c2ccc3c(c2)CCCC(=O)N3)cc1,–,–
COc1ccc(N2CCN(C(=O)CCc3c(C)nc4cc(-c5ccc(Cl)cc5)nn4c3C)CC2)cc1,–,32µM
CC(=O)Nc1cc(-c2ccc(=O)n(C(C)C(=O)Nc3ccc(C)c(C)c3)n2)ccc1C (configuration not stated),–,–
CCOc1ccc(C=O)c2ccccc12,4.5µM,10µM
O=C(Nc1ccccc1Oc1ccccc1)c1cccc(CN2CCCC2=O)c1,–,–
Cc1cc(C)n(-c2nc3c(c(=O)n(CCc4ccccc4)c(=O)n3C)n2CCC(C)C)n1,5µM,?
CC(c1nc2ccccc2s1)N(C)C(=O)c1cccc(S(=O)(=O)Nc2cccc(Cl)c2)c1 (configuration not stated),–,?
SMILES,FMDV RLuc,FMDV FLuc
CCOc1ccc(-c2cc(C(=O)O)c3ccccc3n2)cc1,?,–
Cc1cc2ccccc2n1-c1ccc(C(=O)N2CCC(C(=O)NCc3ccc(Cl)cc3)CC2)s1,?,25.1µM
CC(NC(=O)/C(=C\c1ccc(F)cc1)NC(=O)c1ccco1)C(=O)O (configuration not stated),–,–
Fc1ccc(COc2cccc(CNCC3CCNCC3)c2)cc1,31.6µM,?
CNC(=O)c1ccccc1OCc1coc(-c2ccccc2)n1,10µM,?
Cc1cccc(OCc2nc3c4c(ncn3n2)OC2=C(C(=O)CCC2)C4c2ccco2)c1C (configuration not stated),?,20µM
C=CCNc1nc2c(c(=O)n(C)c(=O)n2C)n1Cc1ccc(Cl)cc1,13µM,14µM
Brc1ccc(OCc2ccccc2)c(CNCC2CCNCC2)c1,–,–
COc1ccc(-c2noc(-c3cccn(CC(=O)Nc4cc(C)cc(C)c4)c3=O)n2)cc1OC,–,–
COc1cccc(CC(=O)Nc2ccccc2-c2ccccc2)c1,–,–
N#Cc1ccc(COC(=O)c2ccccc2-c2ccccc2C#N)cc1,–[1.06 µM],–
CCOc1ccc(C(=O)Nc2ccc3oc(-c4ccncc4)nc3c2)cc1Br,6.3µM,?
CCOc1ccc(C(=O)Nc2ccc3nc(SCC(=O)N(C)c4ccccc4)sc3c2)cc1,?,7.9µM
COC1CC(OC2CCC3(C)C(CC[C@@H]4[C@@H]3CCC3(C)C(C5=CC(=O)OC5)C(OC(C)=O)CC43O)C2)OC(C)C1O (some centres not stated),–,–
O=C(c1cc(F)cc(F)c1)N1CCC(CN2CCOCC2)CC1,–,–
CC(C)=CCNc1ncnc2c1ncn2[C@@H]1O[C@H](CO)[C@@H](O)[C@H]1O,–,–[11.5 µM]
CCn1c2c(c(=O)n3ncc(C(=O)N4CCN(c5ccc(Cl)cc5)CC4)c13)CN(Cc1ccc(OC)cc1)CC2,22µM,?
Cc1ccc(NC(=O)Cc2coc3ccc(C(C)C)cc23)cc1Cl,–,?
O=C(c1cc2c(Cl)nc3ccccc3c2s1)N1CCCCC1,–,–
O=C(C1CCC(CNS(=O)(=O)c2ccc(Br)s2)CC1)N1CCN(c2ccccc2Cl)CC1 (configuration not stated),–,–
CSc1ncc(Cl)c(C(=O)N(Cc2ccc(C)cc2)C2CCS(=O)(=O)C2)n1 (configuration not stated),–,–
Cc1cccc(NC(=O)NCc2c(C)nn(C)c2C)c1C,–,–
CCc1c(C)sc2c1CCN(Cc1ccccc1)C2c1ccccc1 (configuration not stated),13µM,?
COc1ccc(C(c2ccc(C)o2)c2ccc(C)o2)c(OC)c1,–,–
C/C=C/Cn1c(SCCCCCCC)nc2c1c(=O)[nH]c(=O)n2C,–,–
SMILES,FMDV RLuc,FMDV FLuc
Cc1ccc(CCNc2ncnc3onc(C)c23)cc1,1.6µM,1.8µM
Cn1c(=O)c2c(nc(NCCO)n2Cc2ccc(F)cc2)n(C)c1=O,7.9µM,10µM
CCCC(C)N(C)CC(=O)NC(=O)NCCc1cccs1 (configuration not stated),–,–
Cn1c(=O)[nH]c(=O)c2c1nc(N1CCN(Cc3ccccc3Cl)CC1)n2Cc1ccccc1F,–,–
Cc1ccc(COc2ccc(Cl)cc2C=O)cc1,–,–
O=C(Nc1ccncc1)C1CCN(c2nc3ccccc3o2)CC1,15.8µM,?
O=C(Nc1nc(-c2ccc(Cl)cc2Cl)cs1)C1CCN(C(=O)c2ccco2)CC1,35.5µM,?
COc1cc(/C=C(/C#N)c2nc3ccccc3[nH]2)ccc1OC(F)F,–,–
CCOC(=O)C1CCCN(C(=O)c2cc3c(Cl)nc4ccccc4c3s2)C1 (configuration not stated),–,6.31µM
Cc1oc(-c2cccs2)nc1CC(=O)NCC1CCCO1 (configuration not stated),–,–
CCc1c(C)sc2c1CCN(Cc1ccccc1C#N)C2c1ccccc1 (configuration not stated),–,–
CN(Cc1cccs1)C(=O)COc1cc2oc(=O)cc(-c3ccccc3)c2cc1Cl,–,–
CCOC(=O)c1[nH]c(C)c(C(=O)NCc2ccc(F)cc2)c1C,–,–
COc1cc(OC)c(C(=O)NCc2coc(-c3cccs3)n2)cc1OC,–,–
CC(=O)c1ccc(NC(=O)c2cccc(NC(=O)N3CCSc4ncccc43)c2)cc1,–,3.2µM
